Results taken from PubChem BioAssay (NCI).
About 83,000 compounds went through this panel and 20% of them were active in at least one assay; those are over-represented in the sample as a whole.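 For each line, cells grew in 96-well plates with the test compound present at a single concentration for 48 hours.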 Activity calls are given as the source filed them. How the source made its calls: active means growth percent below 10; inactive means the rest.

Assays:
Test in all cases: NCI-60 one-dose screen, 48 h (100 = growth as untreated, 0 = no growth, -100 = all killed)
Conditions in all cases: 10 µM unless noted
NCI-H23 lung = test system: NCI-H23 lung
NCI-H226 lung = test system: NCI-H226 lung
NCI-H322M lung = test system: NCI-H322M lung
HOP-62 NSCLC = test system: HOP-62 NSCLC
NCI-H460 lung = test system: NCI-H460 lung
NCI-H522 lung = test system: NCI-H522 lung
A549/ATCC NSCLC = test system: A549/ATCC NSCLC
786-0 renal = test system: 786-0 renal
COLO 205 colon = test system: COLO 205 colon

Measured: growth

C=C(C)[C@@H]1CC[C@]2(C(=O)O)CC[C@]3(C)[C@H](CC[C@@H]4[C@@]5(C)C/C(=C/c6ccccn6)C(=O)C(C)(C)[C@@H]5CC[C@]43C)[C@@H]12
inactive: NCI-H23 lung 38.6% | NCI-H226 lung 39.9% | NCI-H322M lung 44.3% | HOP-62 NSCLC 36.3% | NCI-H460 lung 16.1% | NCI-H522 lung 24.1% | A549/ATCC NSCLC 16.5% | 786-0 renal 51.1% | COLO 205 colon 54.7%

C=C1CCc2nc(SCC(=O)O)ccc2N1
inactive: NCI-H23 lung 95.6% | NCI-H226 lung 99% | NCI-H322M lung 105% | HOP-62 NSCLC 103% | NCI-H460 lung 102% | NCI-H522 lung 96.7% | A549/ATCC NSCLC 108% | 786-0 renal 106% | COLO 205 colon 107%

CNCCN(C)c1ccc(Nc2cc(NC3CC3)n3ncc(C#N)c3n2)cc1NC(C)=O
active: NCI-H23 lung -5.36% | NCI-H460 lung 8.31% | NCI-H522 lung -35.4% | COLO 205 colon 4.36%
inactive: NCI-H226 lung 10.6% | NCI-H322M lung 10.5% | HOP-62 NSCLC 13.4% | A549/ATCC NSCLC 12% | 786-0 renal 12.8%

Cn1cc(-c2nnc(N)nc2-c2c[nH]c3ccc(Br)cc23)c2cc(Br)ccc21
inactive: NCI-H23 lung 98.3% | NCI-H226 lung 112% | NCI-H322M lung 104% | HOP-62 NSCLC 106% | NCI-H460 lung 107% | NCI-H522 lung 85.7% | A549/ATCC NSCLC 104% | 786-0 renal 89.5% | COLO 205 colon 116%

COC(=O)c1ccc(NC2=C(Cl)C(=O)c3nc(C)ccc3C2=O)cc1
inactive: NCI-H23 lung 54.8% | NCI-H226 lung 81.3% | NCI-H322M lung 101% | HOP-62 NSCLC 96.8% | NCI-H460 lung 92.3% | NCI-H522 lung 59.6% | A549/ATCC NSCLC 94.1% | 786-0 renal 85.7% | COLO 205 colon 111%

CC(=C(c1ccc(OCCN(C)C)cc1)c1ccc(OCCN(C)C)cc1)c1ccc(Cl)cc1
active: NCI-H226 lung -11.9% | NCI-H322M lung -3.42% | HOP-62 NSCLC -57.8% | NCI-H460 lung -71.9% | NCI-H522 lung -64.5% | A549/ATCC NSCLC -65% | 786-0 renal -67.5% | COLO 205 colon -50%
inactive: NCI-H23 lung 29.5%

CSc1ccc(C(=NNS(=O)(=O)c2ccc(C)cc2)c2ccc(Cl)cc2)cc1
inactive: NCI-H23 lung 94% | NCI-H226 lung 98% | NCI-H322M lung 92.7% | HOP-62 NSCLC 98.6% | NCI-H460 lung 104% | NCI-H522 lung 94.4% | A549/ATCC NSCLC 99.6% | 786-0 renal 104% | COLO 205 colon 119%

CCCCCCN1C=C/C(=C\C(=O)n2ccc3ccccc32)c2ccccc21
inactive: NCI-H226 lung 52.9% | NCI-H322M lung 93.5% | HOP-62 NSCLC 89.6% | NCI-H460 lung 87.7% | NCI-H522 lung 57.7% | A549/ATCC NSCLC 84.3% | 786-0 renal 86.6% | COLO 205 colon 87.3%
active: NCI-H23 lung 9.61%

COc1cc2cc(Oc3ccc(NC(=O)c4cc(C(F)(F)F)cc(C(F)(F)F)c4)cc3)c(C)nc2cc1OCCN1CCOCC1
inactive: NCI-H23 lung 66.9% | NCI-H226 lung 70.3% | NCI-H322M lung 98% | HOP-62 NSCLC 88.6% | NCI-H460 lung 61.6% | NCI-H522 lung 58.1% | A549/ATCC NSCLC 61.4% | 786-0 renal 25.3% | COLO 205 colon 66.7%

CC(=O)Nc1ccccc1-c1nc2ccccc2s1
inactive: NCI-H23 lung 91.8% | NCI-H226 lung 98.9% | NCI-H322M lung 101% | HOP-62 NSCLC 101% | NCI-H460 lung 101% | NCI-H522 lung 95.7% | A549/ATCC NSCLC 106% | 786-0 renal 104% | COLO 205 colon 113%

Cc1ccc2c(n1)C(=O)C(Cl)=C(Nc1cc(C(F)(F)F)cc(C(F)(F)F)c1)C2=O
inactive: NCI-H23 lung 86% | NCI-H226 lung 84.3% | NCI-H322M lung 105% | HOP-62 NSCLC 118% | NCI-H460 lung 95.9% | NCI-H522 lung 37.4% | A549/ATCC NSCLC 101% | 786-0 renal 80.3% | COLO 205 colon 92.5%

O=C(CSc1nc2ccccc2c(=O)n1-c1ccc(S(=O)(=O)Nc2ccc(Cl)nn2)cc1)Nc1ccc(S(=O)(=O)Nc2ccc(Cl)nn2)cc1
inactive: NCI-H23 lung 100% | NCI-H226 lung 99% | NCI-H322M lung 101% | HOP-62 NSCLC 104% | NCI-H460 lung 101% | NCI-H522 lung 101% | A549/ATCC NSCLC 105% | 786-0 renal 98.7% | COLO 205 colon 111%

C#Cc1cc(C(=O)Nc2ccc(CNCCN3CCOCC3)c(C(F)(F)F)c2)ccc1C
inactive: NCI-H23 lung 92.2% | NCI-H226 lung 95.4% | NCI-H322M lung 98.3% | HOP-62 NSCLC 102% | NCI-H460 lung 101% | NCI-H522 lung 89.6% | A549/ATCC NSCLC 87.7% | 786-0 renal 80.7% | COLO 205 colon 105%

CNc1sc(S(=O)(=O)NC)nc1S(=O)(=O)c1ccc(C)cc1
inactive: NCI-H23 lung 102% | NCI-H226 lung 92.5% | NCI-H322M lung 96.4% | HOP-62 NSCLC 99.4% | NCI-H460 lung 109% | NCI-H522 lung 94.5% | A549/ATCC NSCLC 98.8% | 786-0 renal 99.4% | COLO 205 colon 112%

O=C(NCCNc1cc(-c2cn(-c3ccccc3)nc2-c2cccc(O)c2)ccn1)Nc1cc(C(F)(F)F)cc(C(F)(F)F)c1
inactive: NCI-H23 lung 98.1% | NCI-H226 lung 85% | NCI-H322M lung 86.5% | HOP-62 NSCLC 95% | NCI-H460 lung 102% | NCI-H522 lung 92.2% | A549/ATCC NSCLC 96.5% | 786-0 renal 99% | COLO 205 colon 107%

Cn1cc(-c2cc3ncnc(Nc4ccc(NC(=O)Nc5cc(C(C)(C)C)on5)cc4)c3s2)cn1
inactive: NCI-H23 lung 29.4% | NCI-H226 lung 30.7% | NCI-H322M lung 57.4% | HOP-62 NSCLC 62.7% | NCI-H460 lung 42.6% | NCI-H522 lung 32.5% | A549/ATCC NSCLC 31.6% | COLO 205 colon 12.9%
active: 786-0 renal 3.44%

Cc1ccc2c(n1)C(=O)C(Cl)=C(Nc1cccc(C)c1C)C2=O
active: NCI-H23 lung -10.6% | HOP-62 NSCLC -0.0437% | NCI-H522 lung -37.5%
inactive: NCI-H226 lung 18.7% | NCI-H322M lung 16.9% | NCI-H460 lung 36.8% | A549/ATCC NSCLC 41.5% | 786-0 renal 21.9% | COLO 205 colon 87.7%

O=C(CCCCCC/C=C\c1csc(Br)n1)NO
inactive: NCI-H23 lung 95.2% | NCI-H226 lung 96.8% | NCI-H322M lung 100% | HOP-62 NSCLC 88.9% | NCI-H460 lung 85.8% | NCI-H522 lung 65.6% | A549/ATCC NSCLC 91.9% | 786-0 renal 104% | COLO 205 colon 95%

C#C[C@]1(O)CC[C@H]2[C@@H]3CC=C4c5sc(NCc6ccccc6)nc5CC[C@]4(C)[C@H]3CC[C@@]21C
active: 786-0 renal -72.3%
inactive: NCI-H23 lung 54.2% | NCI-H226 lung 75.6% | NCI-H322M lung 59.9% | HOP-62 NSCLC 14.1% | NCI-H460 lung 51.8% | NCI-H522 lung 80% | A549/ATCC NSCLC 52% | COLO 205 colon 37%

CC(C)Sc1nc(-c2ccccc2)c(C#N)c(N2CCOCC2)n1
inactive: NCI-H23 lung 65% | NCI-H226 lung 55.1% | NCI-H322M lung 38.1% | HOP-62 NSCLC 63.7% | NCI-H460 lung 42.2% | NCI-H522 lung 82.5% | A549/ATCC NSCLC 37.2% | 786-0 renal 11.9% | COLO 205 colon 74%

Brc1cc(-c2cc(-c3ccc4c(c3)OCCO4)[nH]n2)cs1
inactive: NCI-H23 lung 52.2% | NCI-H226 lung 74% | NCI-H322M lung 70.8% | HOP-62 NSCLC 61% | NCI-H460 lung 24.1% | NCI-H522 lung 29.6% | A549/ATCC NSCLC 42.8% | 786-0 renal 79.2% | COLO 205 colon 57.8%

CC(Nc1c(C#N)cnc2ccc(-c3cncc(-c4n[nH]c(=O)o4)c3)cc12)c1ccccc1 (stereo unspecified)
inactive: NCI-H23 lung 17.4% | NCI-H460 lung 11.1% | A549/ATCC NSCLC 17.7%
active: NCI-H226 lung 2.2% | NCI-H322M lung -4.15% | HOP-62 NSCLC 8.5% | NCI-H522 lung -20% | 786-0 renal 9.83% | COLO 205 colon -6.04%

Cc1ncn(-c2ccc(/C=N/Nc3ccnc4cc(Cl)ccc34)cc2)c1C
inactive: NCI-H23 lung 54.1% | NCI-H226 lung 94.1% | NCI-H322M lung 45.5% | HOP-62 NSCLC 102%
active: NCI-H460 lung -52.3% | NCI-H522 lung -66.2% | A549/ATCC NSCLC 0.0933% | 786-0 renal -89.4% | COLO 205 colon -96.5%

O=C1[C@@H]2Cc3c([nH]c4ccccc34)[C@@H](c3ccc(Cl)cc3)N2C(=O)CN1C1CCN(Cc2c(F)cccc2F)CC1
inactive: NCI-H23 lung 48.8% | NCI-H226 lung 60.6% | NCI-H322M lung 66.2% | HOP-62 NSCLC 54.1% | NCI-H460 lung 22.5% | NCI-H522 lung 36.7% | A549/ATCC NSCLC 31.6% | 786-0 renal 45.2%
active: COLO 205 colon 7.17%

CN(C)c1ccc(-c2cc(-c3c[nH]c4ccccc34)nc(N)c2C#N)cc1
inactive: NCI-H23 lung 54.8% | NCI-H226 lung 62.8% | NCI-H322M lung 69.5% | HOP-62 NSCLC 33.3% | A549/ATCC NSCLC 25.4% | 786-0 renal 17.5% | COLO 205 colon 22.1%
active: NCI-H460 lung 7.07% | NCI-H522 lung 2.93%

NCCNC(=O)c1cccc(COc2ccccc2NC(=O)c2cc(Br)c(Br)[nH]2)c1
inactive: NCI-H23 lung 84.1% | NCI-H226 lung 95.4% | NCI-H322M lung 99.7% | HOP-62 NSCLC 105% | NCI-H460 lung 99.4% | NCI-H522 lung 93.2% | A549/ATCC NSCLC 96.7% | 786-0 renal 78.9% | COLO 205 colon 110%

O=c1c2cc(-c3ccc(F)cc3F)ccc2n(O)c(=O)n1-c1cccc(C(F)(F)F)c1
active: NCI-H23 lung -2.77% | NCI-H322M lung 5.99% | HOP-62 NSCLC -9.23% | NCI-H460 lung 6.68% | NCI-H522 lung -14.2% | A549/ATCC NSCLC 6.74%
inactive: NCI-H226 lung 14.3% | 786-0 renal 30.9% | COLO 205 colon 73.9%

CCOC(=O)c1ccccc1NC1=C(Cl)C(=O)c2nc(C)ccc2C1=O
inactive: NCI-H23 lung 81.5% | NCI-H226 lung 100% | NCI-H322M lung 101% | HOP-62 NSCLC 102% | NCI-H460 lung 99.8% | NCI-H522 lung 102% | A549/ATCC NSCLC 107% | 786-0 renal 104% | COLO 205 colon 120%

CC(=O)C1=C(C)NC(NNc2ccccc2)=NC1c1ccc([N+](=O)[O-])cc1 (stereo unspecified)
inactive: NCI-H23 lung 95.3% | NCI-H226 lung 96.7% | NCI-H322M lung 84.6% | HOP-62 NSCLC 113% | NCI-H460 lung 99.9% | NCI-H522 lung 76.9% | A549/ATCC NSCLC 88.1% | 786-0 renal 97.8% | COLO 205 colon 106%
